The values below come from PubChem BioAssay (EPA / NIEHS).

Assay [1] deals with human Phosphodiesterase 10 (PDE10), PDE10A (gene 10846) (UniProt Q9Y233). The assay is described as follows: NVS_ENZ_hPDE10: NovaScreen (NVS) Enzymatic Assay for human Phosphodiesterase 10 (PDE10) (AID 2283195). The method in brief:
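Recombinant human PDE10 with fluorescent substrate, 1 h, product separated by electrophoretic mobility shift. Loss of enzyme activity fitted against DMSO; initial screen 25 uM in duplicate, actives run to 50 uM maximum.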

Assay [2] concerns the target human Protein Tyrosine Phosphatase Non-receptor Type 9 (PTPN9), PTPN9 (gene 5780) (UniProt P43378). Briefly: NVS_ENZ_hPTPN9: NovaScreen (NVS) Enzymatic Assay for human Protein Tyrosine Phosphatase Non-receptor Type 9 (PTPN9) (AID 2283209). The method in brief:
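Sf9-expressed enzyme in a cell-free assay, fluorescence read 1.33 h after dosing with mobility-shift separation of substrate and product. Tested at 25 uM in duplicate, then up to 50 uM; signal loss versus DMSO.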

Assay [3] concerns the target human Phosphoinositide 3-kinase alpha (PI3Ka), PIK3CA (gene 5290) (UniProt P42336). The assay is described as follows: NVS_ENZ_hPI3Ka: NovaScreen (NVS) Enzymatic Assay for human Phosphoinositide 3-kinase alpha (PI3Ka) (AID 2283196). The method in brief: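 Duplicate single-point screen (25 uM), then singleton dose-response (max 50 uM) for compounds meeting the threshold. Cell-free kinase reaction, 1 h; fluorescent mobility-shift readout.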

The target of assay [4] is human Vascular Endothelial Growth Factor Receptor 1 (VEGFR1), FLT1 (gene 2321) (UniProt P17948). Briefly: NVS_ENZ_hVEGFR1: NovaScreen (NVS) Enzymatic Assay for human Vascular Endothelial Growth Factor Receptor 1 (VEGFR1) (AID 2283226). The method in brief:
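Cell-free assay of recombinant human VEGFR1 kinase with substrate, measured 1 h after dosing; fluorescence with electrophoretic mobility-shift separation of substrate and product, referenced to DMSO; primary screen at 25 uM in duplicate, actives then run in concentration series.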

In assay [5] the target is human Protein Tyrosine Phosphatase Non-receptor Type 1 (PTPN1), PTPN1 (gene 5770) (UniProt P18031). The assay is described as follows: NVS_ENZ_hPTPN1: NovaScreen (NVS) Enzymatic Assay for human Protein Tyrosine Phosphatase Non-receptor Type 1 (PTPN1) (AID 2283201). The method in brief:
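Cell-free fluorogenic-substrate activity assay on recombinant enzyme, read 1.33 h after dosing by fluorescence and electrophoretic mobility shift; loss of signal vs DMSO baseline. Primary screen in duplicate at 25 uM, hits then run in concentration-response up to 50 uM.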

The target in assay [6] is Tyrosine-protein phosphatase non-receptor type 11 (Homo sapiens) (UniProt Q06124). The assay is described as follows: NVS_ENZ_hPTPN11: NovaScreen (NVS) Enzymatic Assay for human Protein Tyrosine Phosphatase Non-receptor Type 11 (PTPN11) (AID 2283202). A digest of the protocol: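 Recombinant human PTPN11 activity on a fluorescent substrate, with substrate/product separated by electrophoretic mobility shift; read 0.5 h after dosing, loss of signal vs DMSO. Duplicate 25 uM screen, then concentration-response up to 50 uM.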

For assay [7], the target named is Tyrosine-protein phosphatase non-receptor type 12 (Homo sapiens) (UniProt Q05209). Briefly: NVS_ENZ_hPTPN12: NovaScreen (NVS) Enzymatic Assay for human Protein Tyrosine Phosphatase Non-receptor Type 12 (PTPN12) (AID 2283204). A digest of the protocol:
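Single-concentration duplicates (25 uM) preceded singleton concentration-response up to 50 uM for chemicals passing threshold. Cell-free recombinant PTPN12 activity was read 1.33 h after dosing via fluorescence after mobility-shift separation; loss of signal versus DMSO.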

The target of assay [8] is Tyrosine-protein phosphatase non-receptor type 13 (Homo sapiens) (UniProt Q12923). Briefly: NVS_ENZ_hPTPN13: NovaScreen (NVS) Enzymatic Assay for human Protein Tyrosine Phosphatase Non-receptor Type 13 (PTPN13) (AID 2283205). The method in brief: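 Cell-free assay of recombinant human PTPN13 with a fluorescent substrate, product separated by electrophoretic mobility shift and read 0.5 h after dosing. Primary screen at 25 uM in duplicate, then concentration-response up to 50 uM. Loss of signal fitted against DMSO.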

The target in assay [9] is Tyrosine-protein phosphatase non-receptor type 14 (Homo sapiens) (UniProt Q15678). Briefly: NVS_ENZ_hPTPN14: NovaScreen (NVS) Enzymatic Assay for human Protein Tyrosine Phosphatase Non-receptor Type 14 (PTPN14) (AID 2283206). A digest of the protocol:
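Cell-free recombinant human PTPN14 with fluorescent substrate, read 0.5 h after dosing by fluorescence and electrophoretic mobility shift separating substrate from product. Primary screen at 25 uM in duplicate; hits run to 50 uM maximum; loss of signal versus DMSO.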

Assay [10] concerns the target human Protein Tyrosine Phosphatase Non-receptor Type 4 (PTPN4), PTPN4 (gene 5775) (UniProt P29074). The assay is described as follows: NVS_ENZ_hPTPN4: NovaScreen (NVS) Enzymatic Assay for human Protein Tyrosine Phosphatase Non-receptor Type 4 (PTPN4) (AID 2283208). A digest of the protocol: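 Cell-free assay of PTPN4 expressed in Sf9 cells, using a fluorescent substrate with product separated by mobility shift; read 1.33 h after dosing. Single-point screen at 25 uM, then concentration-response up to 50 uM. Loss of signal relative to DMSO.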

For assay [11], the target named is human Protein Tyrosine Phosphatase Non-receptor Type 6 (PTPN6), PTPN6 (gene 5777) (UniProt P29350). Briefly: NVS_ENZ_hPTPN6: NovaScreen (NVS) Enzymatic Assay for human Protein Tyrosine Phosphatase Non-receptor Type 6 (PTPN6) (AID 2283210). The method in brief: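 Cell-free assay with recombinant PTPN6 expressed in SF9 cells, fluorescent substrate, product separated from substrate by electrophoretic mobility shift; read 1.33 hours after dosing. Primary screen in duplicate at 25 uM, actives retested in concentration series; DMSO baseline.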

Assay [12] concerns the target human Protein Tyrosine Phosphatase Receptor Type B (PTPRB), PTPRB (gene 5787) (UniProt P23467). The assay is described as follows: NVS_ENZ_hPTPRB: NovaScreen (NVS) Enzymatic Assay for human Protein Tyrosine Phosphatase Receptor Type B (PTPRB) (AID 2283211). The method in brief: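 Recombinant human PTPRB with a fluorescent substrate, product separated by electrophoretic mobility shift; read 1 h after dosing. Primary screen in duplicate at 25 uM; actives then retested in concentration series; loss of signal versus DMSO.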

For assay [13], the target named is human Protein Tyrosine Phosphatase Receptor Type F (PTPRF), PTPRF (gene 5792) (UniProt P10586). The assay is described as follows: NVS_ENZ_hPTPRF: NovaScreen (NVS) Enzymatic Assay for human Protein Tyrosine Phosphatase Receptor Type F (PTPRF) (AID 2283213). The method in brief: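 Cell-free fluorescence enzyme assay with recombinant protein and substrate; product separated by electrophoretic mobility shift. Read 1 h after dosing, single 25 uM duplicate screen, then concentration-response up to 50 uM; loss of signal vs DMSO.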

For assay [14], the target named is human Protein Tyrosine Phosphatase Receptor Type M (PTPRM), PTPRM (gene 5797) (UniProt P28827). Briefly: NVS_ENZ_hPTPRM: NovaScreen (NVS) Enzymatic Assay for human Protein Tyrosine Phosphatase Receptor Type M (PTPRM) (AID 2283215). The method in brief: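 Cell-free recombinant PTPRM with fluorogenic substrate; product separated from substrate by electrophoretic mobility shift and read by fluorescence, 1.33 h after dosing. Primary screen single concentration (25 uM) in duplicate; actives retested in concentration series; loss of signal versus DMSO.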

Assay [15] has as its target human Sirtuin 2 (SIRT2), SIRT2 (gene 22933) (UniProt Q8IXJ6). The assay is described as follows: NVS_ENZ_hSIRT2: NovaScreen (NVS) Enzymatic Assay for human Sirtuin 2 (SIRT2) (AID 2283217). The method in brief:
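Cell-free recombinant human SIRT2, fluorescent substrate with product separated by electrophoretic mobility shift, 1 hr. Screened in duplicate at 25 uM; hits rerun singly in concentration-response up to 50 uM, relative to DMSO.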

In assay [16] the target is human Sirtuin 1 (SIRT1), SIRT1 (gene 23411) (UniProt Q96EB6). Briefly: NVS_ENZ_hSIRT1: NovaScreen (NVS) Enzymatic Assay for human Sirtuin 1 (SIRT1) (AID 2283219). A digest of the protocol: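 Cell-free recombinant SIRT1 with a fluorescent substrate; substrate and product separated by electrophoretic mobility shift and read by fluorescence intensity, 1 h after dosing. Primary screen at 25 uM in duplicate; hits re-run in concentration-response up to 50 uM, relative to DMSO.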

Assay [17] concerns the target human Sirtuin 3 (SIRT3), SIRT3 (gene 23410) (UniProt Q9NTG7). The assay is described as follows: NVS_ENZ_hSIRT3: NovaScreen (NVS) Enzymatic Assay for human Sirtuin 3 (SIRT3) (AID 2283222). A digest of the protocol:
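Cell-free enzyme assay with recombinant protein and fluorescent substrate, product separated by electrophoretic mobility shift; read 1 hour after dosing. Screened in duplicate at 25 uM, then singleton concentration-response up to 50 uM; loss of signal versus DMSO.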

For assay [18], the target named is human SRC Proto-Oncogene, Non-receptor Tyrosine Kinase (SRC), SRC (gene 6714) (UniProt P12931). Briefly: NVS_ENZ_hSRC: NovaScreen (NVS) Enzymatic Assay for human SRC Proto-Oncogene, Non-receptor Tyrosine Kinase (SRC) (AID 2283223). A digest of the protocol: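 Cell-free kinase activity assay with fluorescent substrate, product separated by electrophoretic mobility shift, read 1 h after dosing. Duplicate single point at 25 uM, then concentration-response up to 50 uM; loss of signal versus DMSO.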

Assay [19] concerns the target human Tropomyosin Receptor Kinase A (TRKA), NTRK1 (gene 4914) (UniProt P04629). The assay is described as follows: NVS_ENZ_hTrkA: NovaScreen (NVS) Enzymatic Assay for human Tropomyosin Receptor Kinase A (TRKA) (AID 2283224). The method in brief: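 Recombinant human TrkA activity read after 1 h by fluorescence with electrophoretic mobility shift separating substrate and product. Primary screen in duplicate at 25 uM; actives were rerun in concentration-response up to 50 uM. Loss of signal versus DMSO.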

The target in assay [20] is Serine/threonine-protein phosphatase PP1-alpha catalytic subunit (Homo sapiens) (UniProt P62136). Briefly: NVS_ENZ_hPPP1CA: NovaScreen (NVS) Enzymatic Assay for human Protein Phosphatase 1 Aatalytic subunit Alpha (PPP1CA) (AID 2283200). The method in brief:
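Recombinant enzyme activity read by fluorescence with electrophoretic mobility shift separating substrate from product, 1.33 h after dosing; loss of signal vs DMSO baseline. Primary screen in duplicate at 25 uM; actives retested in concentration-response up to 50 uM.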

Records with an inconclusive call do not appear. Where a structure was tested more than once in an assay, its records may differ in their call. Active and inactive are the calls of the source. The calls were made as follows: active = hit-call score of the fitted dose curve at least 0.9, where 1 is the maximum; inconclusive = response in the unintended direction; inactive = score below 0.9.

One may read the AC50 as the midpoint of the concentration-response curve, whichever way the signal moves.

human Vascular Endothelial Growth Factor Receptor 1 (VEGFR1), FLT1 (gene 2321), sequence (P17948 whole entry, looked up): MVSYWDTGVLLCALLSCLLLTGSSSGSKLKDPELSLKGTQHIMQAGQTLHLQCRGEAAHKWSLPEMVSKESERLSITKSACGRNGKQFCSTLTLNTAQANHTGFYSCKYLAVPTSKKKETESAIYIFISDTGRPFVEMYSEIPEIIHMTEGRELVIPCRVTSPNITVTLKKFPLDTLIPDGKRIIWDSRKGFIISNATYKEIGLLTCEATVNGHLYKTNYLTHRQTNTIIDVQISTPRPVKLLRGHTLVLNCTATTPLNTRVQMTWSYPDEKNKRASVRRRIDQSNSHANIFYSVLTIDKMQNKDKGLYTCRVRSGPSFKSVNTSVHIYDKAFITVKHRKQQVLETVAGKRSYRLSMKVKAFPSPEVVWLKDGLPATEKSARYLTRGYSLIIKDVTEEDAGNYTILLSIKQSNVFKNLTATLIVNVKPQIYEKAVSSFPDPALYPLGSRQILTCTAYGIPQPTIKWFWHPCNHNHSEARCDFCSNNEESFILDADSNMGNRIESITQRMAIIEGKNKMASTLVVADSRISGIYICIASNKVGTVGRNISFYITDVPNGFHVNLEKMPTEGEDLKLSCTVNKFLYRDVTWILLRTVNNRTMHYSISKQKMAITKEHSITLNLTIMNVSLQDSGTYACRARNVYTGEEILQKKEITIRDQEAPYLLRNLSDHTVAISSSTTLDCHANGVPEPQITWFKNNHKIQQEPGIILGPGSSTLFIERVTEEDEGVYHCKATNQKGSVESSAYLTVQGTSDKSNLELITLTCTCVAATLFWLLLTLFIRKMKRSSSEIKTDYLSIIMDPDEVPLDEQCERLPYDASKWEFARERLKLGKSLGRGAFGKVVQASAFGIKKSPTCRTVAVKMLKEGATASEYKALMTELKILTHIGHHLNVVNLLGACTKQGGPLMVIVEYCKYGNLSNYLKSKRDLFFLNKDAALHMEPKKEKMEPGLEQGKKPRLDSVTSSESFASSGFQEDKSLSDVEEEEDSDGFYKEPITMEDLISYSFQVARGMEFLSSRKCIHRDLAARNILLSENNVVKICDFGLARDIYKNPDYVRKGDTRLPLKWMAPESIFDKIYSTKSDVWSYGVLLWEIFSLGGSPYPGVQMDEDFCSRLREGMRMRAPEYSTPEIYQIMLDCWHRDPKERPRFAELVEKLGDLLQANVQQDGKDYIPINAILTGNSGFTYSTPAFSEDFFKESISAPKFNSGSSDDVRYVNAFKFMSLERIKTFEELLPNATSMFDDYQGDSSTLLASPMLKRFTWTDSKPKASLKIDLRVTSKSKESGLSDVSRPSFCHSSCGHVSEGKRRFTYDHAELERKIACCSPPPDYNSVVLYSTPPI
human Phosphoinositide 3-kinase alpha (PI3Ka), PIK3CA (gene 5290), sequence (P42336 whole entry, looked up): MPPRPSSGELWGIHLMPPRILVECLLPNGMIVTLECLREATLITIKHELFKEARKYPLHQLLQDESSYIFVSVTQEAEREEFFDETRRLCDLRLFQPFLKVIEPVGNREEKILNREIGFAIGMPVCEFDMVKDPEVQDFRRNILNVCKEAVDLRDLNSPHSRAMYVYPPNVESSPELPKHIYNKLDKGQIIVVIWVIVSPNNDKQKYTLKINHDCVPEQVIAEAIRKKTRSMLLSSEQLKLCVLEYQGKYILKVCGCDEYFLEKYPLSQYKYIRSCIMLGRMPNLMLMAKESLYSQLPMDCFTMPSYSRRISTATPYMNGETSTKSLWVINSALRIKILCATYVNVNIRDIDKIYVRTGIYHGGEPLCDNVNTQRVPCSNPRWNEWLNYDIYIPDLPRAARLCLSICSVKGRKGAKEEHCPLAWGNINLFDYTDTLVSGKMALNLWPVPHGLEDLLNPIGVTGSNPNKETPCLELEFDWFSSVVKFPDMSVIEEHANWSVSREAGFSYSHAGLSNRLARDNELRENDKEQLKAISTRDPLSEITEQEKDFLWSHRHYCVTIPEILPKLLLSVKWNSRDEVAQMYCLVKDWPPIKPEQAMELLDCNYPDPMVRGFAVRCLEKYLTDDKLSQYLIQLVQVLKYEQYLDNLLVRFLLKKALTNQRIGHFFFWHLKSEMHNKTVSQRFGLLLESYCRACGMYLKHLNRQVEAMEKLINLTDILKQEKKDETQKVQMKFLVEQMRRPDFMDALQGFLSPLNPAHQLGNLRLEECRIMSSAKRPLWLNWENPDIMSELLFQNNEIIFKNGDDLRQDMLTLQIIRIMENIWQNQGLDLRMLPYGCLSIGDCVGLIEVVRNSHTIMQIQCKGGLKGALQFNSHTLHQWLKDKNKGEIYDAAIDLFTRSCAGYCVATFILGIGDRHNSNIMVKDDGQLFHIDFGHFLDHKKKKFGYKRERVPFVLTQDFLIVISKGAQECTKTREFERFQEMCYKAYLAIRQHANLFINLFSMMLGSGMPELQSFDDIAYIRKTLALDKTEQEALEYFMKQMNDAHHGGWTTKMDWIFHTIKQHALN
human Phosphodiesterase 10 (PDE10), PDE10A (gene 10846), sequence (Q9Y233 whole entry, looked up): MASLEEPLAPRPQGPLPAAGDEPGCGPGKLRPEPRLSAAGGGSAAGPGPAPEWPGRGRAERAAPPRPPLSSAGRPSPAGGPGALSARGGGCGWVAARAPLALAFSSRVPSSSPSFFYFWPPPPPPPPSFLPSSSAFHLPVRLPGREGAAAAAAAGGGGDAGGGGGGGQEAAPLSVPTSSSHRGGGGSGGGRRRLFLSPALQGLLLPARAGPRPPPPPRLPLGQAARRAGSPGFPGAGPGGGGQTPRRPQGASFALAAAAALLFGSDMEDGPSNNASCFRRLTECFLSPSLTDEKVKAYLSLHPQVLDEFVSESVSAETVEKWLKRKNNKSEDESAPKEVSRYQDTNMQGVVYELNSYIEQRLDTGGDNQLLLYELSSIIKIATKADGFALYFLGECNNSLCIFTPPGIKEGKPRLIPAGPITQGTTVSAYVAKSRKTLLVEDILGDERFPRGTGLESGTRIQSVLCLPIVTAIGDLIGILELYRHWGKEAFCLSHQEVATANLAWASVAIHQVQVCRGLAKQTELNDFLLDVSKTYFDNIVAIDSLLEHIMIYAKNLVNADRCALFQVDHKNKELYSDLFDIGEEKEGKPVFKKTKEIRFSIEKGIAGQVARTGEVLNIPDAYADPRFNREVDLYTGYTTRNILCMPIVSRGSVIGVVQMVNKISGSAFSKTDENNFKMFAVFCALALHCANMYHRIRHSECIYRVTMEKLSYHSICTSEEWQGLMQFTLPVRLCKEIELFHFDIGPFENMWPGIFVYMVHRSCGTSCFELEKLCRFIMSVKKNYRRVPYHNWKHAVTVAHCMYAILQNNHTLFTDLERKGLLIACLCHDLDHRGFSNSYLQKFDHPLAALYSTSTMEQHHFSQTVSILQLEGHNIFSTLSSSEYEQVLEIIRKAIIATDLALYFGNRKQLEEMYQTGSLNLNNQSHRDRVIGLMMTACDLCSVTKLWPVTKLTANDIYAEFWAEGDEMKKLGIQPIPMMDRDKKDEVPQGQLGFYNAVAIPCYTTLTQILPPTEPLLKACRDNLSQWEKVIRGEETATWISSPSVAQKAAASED
human SRC Proto-Oncogene, Non-receptor Tyrosine Kinase (SRC), SRC (gene 6714), sequence (P12931 whole entry, looked up): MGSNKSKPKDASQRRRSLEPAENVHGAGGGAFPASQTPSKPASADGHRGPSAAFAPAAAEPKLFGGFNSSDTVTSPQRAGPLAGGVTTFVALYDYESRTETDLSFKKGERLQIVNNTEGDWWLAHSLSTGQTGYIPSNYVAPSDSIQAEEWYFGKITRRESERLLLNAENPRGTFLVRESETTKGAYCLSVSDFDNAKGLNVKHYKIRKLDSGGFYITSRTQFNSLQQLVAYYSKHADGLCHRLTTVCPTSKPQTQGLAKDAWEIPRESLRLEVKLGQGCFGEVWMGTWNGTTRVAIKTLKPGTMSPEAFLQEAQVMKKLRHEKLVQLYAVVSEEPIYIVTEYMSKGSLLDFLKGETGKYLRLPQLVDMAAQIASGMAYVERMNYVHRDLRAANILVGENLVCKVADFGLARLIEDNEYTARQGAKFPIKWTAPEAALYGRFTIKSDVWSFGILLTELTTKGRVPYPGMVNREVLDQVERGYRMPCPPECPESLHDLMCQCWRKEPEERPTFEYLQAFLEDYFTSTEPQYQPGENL
human Protein Tyrosine Phosphatase Non-receptor Type 6 (PTPN6), PTPN6 (gene 5777), sequence (P29350 whole entry, looked up): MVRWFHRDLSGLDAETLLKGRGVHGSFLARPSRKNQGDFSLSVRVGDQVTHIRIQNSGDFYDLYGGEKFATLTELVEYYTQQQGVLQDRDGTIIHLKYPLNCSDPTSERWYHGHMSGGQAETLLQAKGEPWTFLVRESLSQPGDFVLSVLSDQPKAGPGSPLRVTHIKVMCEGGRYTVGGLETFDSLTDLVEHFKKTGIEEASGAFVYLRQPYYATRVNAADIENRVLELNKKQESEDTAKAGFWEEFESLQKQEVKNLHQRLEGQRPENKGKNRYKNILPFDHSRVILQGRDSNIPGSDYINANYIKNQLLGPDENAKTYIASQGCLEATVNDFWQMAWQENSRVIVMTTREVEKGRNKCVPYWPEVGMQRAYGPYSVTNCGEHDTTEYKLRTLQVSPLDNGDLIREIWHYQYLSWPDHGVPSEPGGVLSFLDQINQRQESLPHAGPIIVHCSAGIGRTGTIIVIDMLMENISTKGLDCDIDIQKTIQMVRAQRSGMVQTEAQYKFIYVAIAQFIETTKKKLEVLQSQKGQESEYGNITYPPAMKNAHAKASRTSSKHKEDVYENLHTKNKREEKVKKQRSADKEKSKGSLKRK
Serine/threonine-protein phosphatase PP1-alpha catalytic subunit (Homo sapiens), sequence (P62136 whole entry, looked up): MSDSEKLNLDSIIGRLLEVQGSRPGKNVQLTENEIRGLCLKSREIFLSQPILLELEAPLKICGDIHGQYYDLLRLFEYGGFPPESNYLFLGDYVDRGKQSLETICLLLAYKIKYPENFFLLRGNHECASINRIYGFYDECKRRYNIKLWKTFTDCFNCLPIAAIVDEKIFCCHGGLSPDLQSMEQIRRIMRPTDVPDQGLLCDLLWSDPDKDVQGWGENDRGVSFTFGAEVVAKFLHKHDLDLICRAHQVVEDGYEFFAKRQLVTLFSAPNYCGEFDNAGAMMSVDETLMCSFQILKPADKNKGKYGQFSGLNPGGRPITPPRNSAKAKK

Consider `CCCCCCCCC(C)=O`, for which the molecule was classed as inactive in [1].

As for `OCC(CO)(CBr)CBr`, the molecule was classed as inactive in assay [2].

In the case of `CCN(CC)CC`, the molecule was called inactive in assay [3].

`CCCCCCCCCCCCCCCCCC[N+](C)(C)Cc1ccccc1`: the molecule was called inactive in [1] and in assay [4].

As for `CCCCCCCCCCCCOS(=O)(=O)O`, the half-maximal activity concentration (AC50) in assay [1] was 25 µM (active); in assay [5] it was 22.7 µM (active); in assay [6], 38.4 µM (active); in [7], 11.9 µM (active); in assay [8] it was 46.3 µM (active); in assay [10], 10.7 µM (active). The half-maximal activity concentration (AC50) in [2] is 16.8 µM (active); in assay [11], 25 µM (active); in assay [12] it was 7.45 µM (active); in [14] it was 25 µM (active); in assay [15], 25 µM (active); in [19], 26 µM (active). For the same molecule, the molecule was called inactive in assay [3], in [9], in assay [13], in assay [16], in assay [17] and in [18].

Take `CC(=O)CC(C)C`: the call in [1] was inactive.

As to `CCCCC(CC)C(=O)OCCOCCOCCOCCOC(=O)C(CC)CCCC` (stereo not drawn), the call in assay [3] was inactive.

Regarding `Cc1[nH]nc2c1N=C(c1ccccc1Cl)c1cc([N+](=O)[O-])ccc1N2`, the AC50 is 23.1 µM (active) in assay [18], 17.9 µM (active) in assay [19] and 0.0098 µM (active) in [4].

With `CC(C)C=O`, the outcome in [3] was inactive.

As to `CCCCCCCCCCCC`, the molecule was called inactive in assay [3].

Regarding `CCCCCC(C)OC(=O)COc1ccc(Cl)c2cccnc12` (stereo not drawn), in [7], the call was inactive.

In the case of `CCCC=O`, the result in assay [1] was inactive.

For `C=COC(=O)C(C)(C)CCCCCC`, the molecule was classed as inactive in assay [3].

As for `O=C(NCc1ncc(C(F)(F)F)cc1Cl)c1c(Cl)cccc1Cl`, in assay [1], the call was inactive.

`O=C1OC2(c3ccccc31)c1cc(I)c(O)c(I)c1Oc1c2cc(I)c(O)c1I`: the molecule was classed as inactive in assay [1].

For `Clc1ccc(Nc2nnc(Cc3ccncc3)c3ccccc23)cc1`, in [1], the molecule was called inactive.

Take `CCOCCOCC`: the result in assay [3] was inactive.

In the case of `O=C(NO)c1ccccc1`, the AC50 in assay [1] was 7.2 µM (active). Besides, the molecule was called inactive in assay [1] and in [3].

For `CCC1CO1` (stereo not drawn), in [1], the half-maximal activity concentration (AC50) was 6.67 µM (active).

In the case of `CCOC(OCC)C(=O)c1ccccc1`, the call in assay [1] was inactive.

Consider `NC(=NCCCCCCN=C(N)/N=C(\N)Nc1ccc(Cl)cc1)/N=C(\N)Nc1ccc(Cl)cc1`, for which the AC50 was 0.531 µM (active) in assay [3] and 27.6 µM (active) in assay [4].

Regarding `CC(=O)Nc1ccc(O)cc1`, the call in assay [20] and in [4] was inactive.

For `CCc1cccc(CC)c1NC(=O)C(=O)O`, the call in assay [1] was inactive.

Take `CCCCC(CC)C(=O)O` (stereo not drawn): the outcome in assay [11] was inactive.
